From PubChem BioAssay AID2551 (National Center for Advancing Translational Sciences (NCATS), 2010) come the findings set out here.

About 17,000 (5.5%) of roughly 310,000 compounds were called active. Another 11% or so got no clear call; they are omitted. The list comes from a sample in which actives are over-represented; it also holds similar structures and randomly drawn compounds. Unmarked numbers belong to inactive results. The call rests on the fitted dose curve; in most records, active means well fitted inhibition curve with a large enough effect; inconclusive means small, poorly fitted or top-dose-only effect, or effect the other way; inactive means no such curve, though single readings can be large or run the other way.
On the % scale 0 is the no-effect control and ±100 the full control effect; potency means the concentration at half of the fitted maximal effect.

This assay deals with Nuclear receptor ROR-gamma (Mus musculus) (UniProt P51450). Kind of assay: qHTS for inhibitors of ROR gamma transcriptional activity. Further: nearly all actives have a fitted effect of over 60% in size. The note with it: Drosophila S2 Gal4-RORgamma UAS-luciferase reporter, 20 h; series mostly up to 53.6 µM; activity change, negative = inhibition: at the top concentration. In short, it runs like this: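 Drosophila Schneider cells stably carrying a metallothionein-driven Gal4 DBD–ROR gamma fusion and a UAS-Photinus luciferase reporter were exposed to compound for 1 hr, then induced with copper sulfate (700 uM final) for 20 hr at ambient temperature before luminescence reading.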
Chain of Nuclear receptor ROR-gamma (Mus musculus) (P51450 whole entry, looked up, the tested form may be a part): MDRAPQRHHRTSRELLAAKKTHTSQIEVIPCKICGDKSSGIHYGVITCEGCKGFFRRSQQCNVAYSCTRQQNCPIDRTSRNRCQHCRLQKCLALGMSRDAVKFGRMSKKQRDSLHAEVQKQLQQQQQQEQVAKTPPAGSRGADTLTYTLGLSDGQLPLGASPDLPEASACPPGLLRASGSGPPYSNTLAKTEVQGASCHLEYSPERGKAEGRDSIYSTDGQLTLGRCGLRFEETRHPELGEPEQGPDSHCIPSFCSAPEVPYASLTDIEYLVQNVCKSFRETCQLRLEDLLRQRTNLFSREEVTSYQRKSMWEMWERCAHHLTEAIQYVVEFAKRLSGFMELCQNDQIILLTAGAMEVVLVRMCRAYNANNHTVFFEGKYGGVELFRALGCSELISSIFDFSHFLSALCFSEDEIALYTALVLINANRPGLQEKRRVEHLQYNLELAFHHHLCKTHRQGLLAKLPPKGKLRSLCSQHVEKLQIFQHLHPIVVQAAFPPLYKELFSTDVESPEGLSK
`COc1ccc(CNc2cc(C)cc(C)c2)cc1OC`: the “activity change, negative = inhibition” value is 3.44%. With `O=C(CSc1n[nH]c(-c2cccnc2)n1)Nc1ccc(Cl)cc1`, the “activity change, negative = inhibition” value was 41.7%. Take `CC(=O)c1ccc(N2Cc3ccccc3C2)cc1`: the “activity change, negative = inhibition” value was -1.29%. With `CCC(C(=O)OC)n1cnc2scc(-c3ccc(C)cc3)c2c1=O` (stereo unspecified), the “activity change, negative = inhibition” value is 12.9%.

As to `COc1cccc(NC(=O)NCc2ccc(F)cc2)c1`, the “activity change, negative = inhibition” value is 13.4%.

For the compound `COc1ccc(N(CC(=O)N/N=C/c2cccs2)S(=O)(=O)c2ccc(OC)c(OC)c2)cc1`, the “activity change, negative = inhibition” value is -3.53%.

In the case of `Cc1occc(=O)c1OCc1ccc(F)cc1`, the “activity change, negative = inhibition” value was -1.17%. With `COc1cc(-n2c(C)nc3cc(C(=O)NCc4ccco4)ccc32)cc(OC)c1OC`, the “activity change, negative = inhibition” value is -10.6%. Consider `C/C(=N\NC(=O)c1ccccc1F)c1ccccn1`, for which the Potency is 0.631 µM (active). For `S=C(NCc1ccco1)Nc1ccc2c(c1)OCCO2`, the “activity change, negative = inhibition” value is -30.9%. On the same count and under the same terms, then `COC(=O)/C=C/C(=O)NCc1ccco1`, with -21.6%; and `CCOC(=O)N1CCN(C(=O)c2cn(C)c3ccc(S(=O)(=O)N(CC)CC)cc3c2=O)CC1`, with -12.9%. Consider `Fc1ccc(COc2cccc(-c3n[nH]c(=S)o3)c2)cc1`, for which the Potency is 11.2 µM (active).

Turning to `CCNc1ncc2ncc(=O)n(Cc3cccc(OC)c3)c2n1`, the Potency is 12.6 µM (active).

On to `O=C(CCC(=O)c1cccs1)NCc1ccccc1`, for which the “activity change, negative = inhibition” value is -6.72%. On to `Cc1c(NC(=O)CSCc2ccccc2)cccc1C(=O)O`, for which the “activity change, negative = inhibition” value is -17.2%. As to `NC(=O)N/N=C\c1cccs1`, the “activity change, negative = inhibition” value is 11.9%. Consider `COc1ccc(-c2cc(C(=O)NCc3ccco3)no2)cc1OC`, for which the “activity change, negative = inhibition” value was 44.4%. Consider `COc1cc2c(cc1OC)C(C)N(S(=O)(=O)c1cnc(Cl)c(Cl)c1)CC2` (stereo unspecified), for which the “activity change, negative = inhibition” value is 1.19%. In the case of `Cc1ccc(CN(Cc2cccnc2)C(=S)Nc2cc(Cl)ccc2C)cc1`, the Potency was 3.16 µM (active). Take `O=C(NCC(=O)N1CCN(c2ccccc2F)CC1)c1cccs1`: the “activity change, negative = inhibition” value was 35.7%.

`O=C(Nc1ccc(S(=O)(=O)N2CCCCC2)cc1)C1CC(=O)N(c2ccc(F)cc2)C1` (stereo unspecified): the “activity change, negative = inhibition” value was 31.8%.

As to `C[C@H](NC(=O)c1nc[nH]c1C(=O)NCC(=O)OC(C)(C)C)C(=O)OCc1ccccc1`, the Potency was 11.2 µM (active).

Turning to `O=C(CSc1n[nH]c(-c2cccnc2)n1)Nc1ccnc2ccccc12`, the “activity change, negative = inhibition” value is 0.985%. On to `Cc1cc(-c2n[nH]c(=S)n2/N=C/c2ccco2)n[nH]1`, for which the “activity change, negative = inhibition” value is -0.905%. With `COc1cc(/C=N/NC(=S)Nc2cccnc2)cc(OC)c1O`, the Potency is 6.31 µM (active). Turning to `COc1cc(C(=O)N[C@@H](C)C(=O)NCc2ccco2)cc(OC)c1OC`, the “activity change, negative = inhibition” value is -0.487%. In the case of `Cn1ncc2c(N3CCCCC3)nc(NCCCO)nc21`, the “activity change, negative = inhibition” value was -17.9%.

As to `CCOC(=O)c1cc(C)nc(S(C)(=O)=O)c1C#N`, the Potency was 8.91 µM (active). As to `CC(=O)Nc1ccc(NS(=O)(=O)c2ccc3c(c2)NC(=O)CC(=O)N3)cc1`, the “activity change, negative = inhibition” value was -30.5%. `O=C(NCc1ccc2c(c1)OCO2)C(=O)NCC1OCCN1S(=O)(=O)c1ccc(F)cc1` (stereo unspecified): the “activity change, negative = inhibition” value is 52.2%.
